For twelve molecules, AC50 and outcome results are on record in PubChem BioAssay (EPA / NIEHS).

Each structure is given as a SMILES string. Values joined by “and” are separate entries in the source; they are usually repeats but may differ in a detail not shown here. Equal entries are not always repeated. Results filed as inconclusive are left out. Active and inactive are the calls of the source. The calls were made as follows, unless noted: active = hit-call score of the fitted dose curve at least 0.9, where 1 is the maximum; inconclusive = response in the unintended direction; inactive = score below 0.9.

The subject of one test is TTR (gene 7276). In words: CCTE_GLTED_hTTR_0.5uM: CCTE's human Transthyretin (hTTR) Inhibition Assay, with 0.5uM TTR, Great Lakes Toxicology and Ecology Division (GLTED) Lab (AID 2284320; active = hit-call score of the fitted dose curve at least 0.9, where 1 is the maximum; inactive = score below 0.9). The essentials: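 Probe (ANSA) displacement from 0.5 uM human transthyretin was followed by fluorescence (ex 380, em 475) after a 2 h incubation with chemical. Activity was scored as signal loss and fitted positively relative to DMSO.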

Test [1] in a line: CCTE_Padilla_ZF_Score.Craniofacial: CCTE's 144 Hour Post-fertilization zebrafish Assay Score for Craniofacial Malformation, Padilla Lab (AID 2284405; active = hit-call score of the fitted dose curve at least 0.9, where 1 is the maximum; inactive = score below 0.9). The essentials: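 Craniofacial defects were scored at 6 dpf by two blinded observers using stereomicroscopy. Exposure of wild-type embryos began at 6–8 hpf in sealed wells of 10% Hanks' solution at 26C, with chemical removed by rinsing at 5 dpf.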

Another test has as its system IYD (gene 389434). Put plainly: CCTE_GLTED_hIYD: CCTE's human Iodotyrosine Deiodinase (xIYD) Inhibition Assay, Great Lakes Toxicology and Ecology Division (GLTED) Lab (AID 2284317).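 Also: cell-free human IYD enzyme made in baculovirus insect cells; iodide freed from monoiodotyrosine measured by cerium arsenite color change at 420 nm.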 The essentials: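 Cell-free; baculovirus/insect-cell hIYD + MIT substrate + chemical, 3 h. Dowex column cleanup, then Ce4+/As3+ Sandell-Kolthoff read at A420 nm. Triplicate plates; normalized to 3-nitro-L-tyrosine (positive) and DMSO/NaOH (solvent).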

Another test has as its system SERPINA7 (gene 6906). Put plainly: CCTE_GLTED_hTBG: CCTE's human Thyroxine-binding Globulin (TBG) Inhibition Assay, Great Lakes Toxicology and Ecology Division (GLTED) Lab (AID 2284343).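 Also: active chemicals lower fluorescence versus DMSO baseline by displacing probe.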 The method, boiled down: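 Fluorescence (ex 380/em 475) reports ANSA displaced from human TBG after a 2 h incubation with test chemical, without cells. Loss of signal indicates displacement, with DMSO serving as baseline.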

Test [2] in a line: CCTE_Deisenroth_5AR_NBTE_donor: CCTE's 5alpha-reductase NanoBRET Target Engagement Assay […], Deisenroth Lab (AID 2284319; active = hit-call score of the fitted dose curve at least 0.9, where 1 is the maximum; inactive = score below 0.9). Particulars: actives raise or lower the signal. The method, boiled down:
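In this secondary endpoint, donor luminescence from SRD5A2-NanoLuc in transfected HEK293T flags artifacts. Test chemical (10 nM - 29.9 uM) is present five hours, tracer the last two; mock-tracer wells run plate-matched; data fitted bidirectionally against DMSO.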
Background: Bioluminescence resonance energy transfer reports proximity on the nanometre scale.

Test [3] is described as follows: CCTE_Deisenroth_5AR_NBTE_acceptor: CCTE's 5alpha-reductase NanoBRET Target Engagement Assay - Autofluorescence Screen, Deisenroth Lab (AID 2284321; active = hit-call score of the fitted dose curve at least 0.9, where 1 is the maximum; inactive = score below 0.9;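 also: compound fluorescence in the acceptor channel under 460 nm excitation flags autofluorescence artifacts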). Particulars: actives raise or lower the signal. The method, boiled down: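 Using three independent plate-reader runs, nominal 100 uM chemicals were checked for intrinsic fluorescence (ex 460 nm). DMSO defined the baseline for bidirectional fitting.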

Another test deals with SRD5A2 (gene 6716). In words: CCTE_Deisenroth_5AR_NBTE_ratio: CCTE's 5alpha-reductase NanoBRET Target Engagement Assay - Ratio, Deisenroth Lab (AID 2284322; active = hit-call score of the fitted dose curve at least 0.9, where 1 is the maximum; inactive = score below 0.9). The following applies: actives raise or lower the signal. The essentials: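 SRD5A2-NanoLuc HEK293T; cmpd 10 nM-29.9 uM, 3 h preinc + testosterone tracer 2 h; NanoBRET ratio 650/460; bidirectional fit vs DMSO.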
Test [4] can be described thus: CCTE_Mundy_HCI_iCellGluta_NOG_NeuriteLength: CCTE's Neurite Outgrowth Assay in iCellGluta cells for Neurite Length, Mundy Lab (AID 2284318). The essentials:
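Automated high-content imaging of betaIII-tubulin (Alexa Fluor-488) and Hoechst-stained cells gave neurite length, normalized to the DMSO baseline.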

Test [5] is described as follows: TAMU_PeakParms_SingleDonor1434_Asystole: Texas A&M University (TAMU) 1.5-hr Human Induced Pluripotent Stem Cell (iPSC)-derived Cardiomyocytes Calcium (Ca+2) Flux Assay for Cardiotoxicity: Asystole (quiescence of beating) (AID 2284328). The method, boiled down:
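Human iPSC-derived cardiomyocytes (donor 1434) were exposed to 0.2, 1, 10 and 100 uM compound in 0.5% DMSO for 90 min at 37C. Ca2+-dye fluorescence gave average peak frequency; POD is EC95, a 95% beat-rate drop versus DMSO.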

The nature of test [6]: CCTE_Mundy_HCI_iCellGluta_NOG_NeuronCount: CCTE's Neurite Outgrowth Assay in iCellGluta cells for Neuron Count, Mundy Lab (AID 2284340).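 Also: cells fixed about 48 h after compound addition.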 The essentials:
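Neuron count read by automated high-content imaging of Hoechst 33342 and betaIII-tubulin/Alexa Fluor-488 labelling in human iPSC glutamatergic neurons. Activity fitted relative to DMSO.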

A short description of test [7]: CCTE_Mundy_HCI_iCellGluta_NOG_NeuriteCount: CCTE's Neurite Outgrowth Assay in iCellGluta cells for Neurite Count, Mundy Lab (AID 2284342).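 Also: chemical exposure about 48 hours starting 2 hours after plating.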
Test [8] in a line: IUF_NPC2-5_cytotoxicity_72hr: Cytotoxicity Assessment at 72 hours in the Leibniz Research Institute for Environmental Medicine (IUF) Neural Progenitor Cell Migration and Differentiation Assay for Cytotoxicity (NPC2-5) (AID 2284306).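 Also: LDH release into supernatant measured by resorufin fluorescence marking membrane damage.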 The essentials:
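Primary human neural progenitor spheres migrate and differentiate on laminin. Compound is present from the start of differentiation, with DMSO kept at or below 0.1%. At 72 h, supernatant LDH is quantified fluorometrically, with values fitted in the positive direction.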

The nature of test [9]: IUF_NPC2-5_cytotoxicity_120hr: Cytotoxicity Assessment at 120 hours in the Leibniz Research Institute for Environmental Medicine (IUF) Neural Progenitor Cell Migration and Differentiation Assay (NPC2-5) (AID 2284307). The essentials:
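Membrane-integrity loss is quantified by LDH in supernatant after five days of exposure of migrating, differentiating human fetal NPC spheres; seven serially diluted concentrations are tested with DMSO kept at or below 0.1%.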

The nature of test [10]: IUF_NPC2-5_cell_number_120hr: Cell Number Assessment at 120 hours in the Leibniz Research Institute for Environmental Medicine (IUF) Neural Progenitor Cell Migration and Differentiation Assay (NPC2-5) (AID 2284308; active = hit-call score of the fitted dose curve at least 0.9, where 1 is the maximum; inactive = score below 0.9;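 also: count of Hoechst-stained nuclei in migration zone around plated human neural progenitor spheres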). The essentials:
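Seven-point serial dilutions plus solvent control were applied to plated 0.3 mm hNPC spheres at differentiation start, with medium half-replaced at day 3. Nuclei positive for Hoechst in the migration zone were enumerated at 120 h.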

Test [11] in a line: IUF_NPC2-5_viability_120hr: Viability Assessment at 120 hours in the Leibniz Research Institute for Environmental Medicine (IUF) Neural Progenitor Cell Migration and Differentiation Assay (NPC2-5) (AID 2284312; active = hit-call score of the fitted dose curve at least 0.9, where 1 is the maximum; inactive = score below 0.9). The essentials: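 Human fetal (GW 16-19) neural progenitor spheres of 0.3 mm were plated on poly-D-lysine/laminin in N2 differentiation medium and exposed from day 0 for 120 h, with half-medium refresh at day 3. Viability was read as alamar blue resazurin-to-resorufin fluorescence against DMSO.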

Test [12] is described as follows: IUF_NPC1_cytotoxicity_72hr: Cytotoxicity Assessment at 72 hours in the Leibniz Research Institute for Environmental Medicine (IUF) Neural Progenitor Cell Proliferation Assay (NPC1) (AID 2284332).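 Also: rising LDH signal means more cytotoxicity.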 The essentials:
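LDH in supernatant, resazurin→resorufin fluorescence (RFU), 72 h exposure, no re-dosing. Cells: primary hNPC spheres, one per well, EGF+FGF medium, 37C/5% CO2, pH 7.2-7.6. Fit: positive direction vs baseline and dynamic range.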

By AC50 is commonly meant the concentration giving half of the maximal activity seen.

Take `O=C(O)C(F)(F)OC(F)(F)C(F)(F)OC(F)(F)C(F)(F)C(F)(F)C(F)(F)F`: the AC50 in the test with TTR (gene 7276) was 0.712 µM (active). In addition, the call in test [1] was inactive.
With `CCCCCCCCOC(=O)c1ccc(O)cc1`, the figures for the AC50 in the test with IYD (gene 389434) and with SERPINA7 (gene 6906) were 39.6 µM (active) and 7.24 µM (active), respectively.
As to `CC(=O)C1=C(C)[C@@H]2C[C@@]3(C1)[C@H](C)CC[C@H]3C2(C)C`, the molecule was called inactive (in test [2]; in test [3]; with SRD5A2 (gene 6716)).
Regarding `C=C(C)C(=O)OCCC(F)(F)C(F)(F)C(F)(F)C(F)(F)C(F)(F)C(F)(F)C(F)(F)C(F)(F)F`, in test [1], the call was inactive.
Take `N#CCCNCCC#N`: the result in test [4], in test [5], in test [6] and in test [7] was inactive.
For `O=C(c1ccc(OCCN2CCCCC2)cc1)c1c(-c2ccc(O)cc2)sc2cc(O)ccc12`, the AC50 in test [2] was 50 µM (active); in test [3] it was 50 µM (active); in the test with SRD5A2 (gene 6716) it was 19.1 µM (active).
With `OCC(F)(OC(F)(F)C(F)(OC(F)(F)C(F)(F)C(F)(F)F)C(F)(F)F)C(F)(F)F` (centres undefined), the half-maximal activity concentration (AC50) in [1] is 34.8 µM (active).
Take `c1ccc2scnc2c1`: the molecule was classed as inactive in test [8], in [9], in [10], in test [11], in test [4] and in test [12]. Also, the result in test [6] and in test [7] was inactive.
For the molecule `CNC(=C[N+](=O)[O-])NCCSCc1ccc(CN(C)C)o1`, the outcome in test [5] was inactive.
As for `CCCCC(CC)COC(=O)COc1ccc(Cl)cc1C` (centres undefined), the outcome in test [8], in [9], in [10], in test [11] and in test [12] was inactive. The figures for the AC50 in test [4], in [6] and in test [7] were 33.4 µM (active), 39 µM (active) and 32.2 µM (active), respectively.
On to `CC/C(=C(\c1ccccc1)c1ccc(OCCN(C)C)cc1)c1ccccc1`, for which the half-maximal activity concentration (AC50) in the test on IYD (gene 389434) is 55.8 µM (active) and 31.5 µM (active); in test [2], 67.4 µM (active); in [3], 64 µM (active); with SRD5A2 (gene 6716), 76.6 µM (active). Further, in [5], the result was inactive.
Take `CCCCCCOc1ccc(O)cc1`: the AC50 in the test with SERPINA7 (gene 6906) is 33.7 µM (active).
